This excerpt belongs to a sample that is enriched for hits.
Cycloheximide cs = Cycloheximide Counterscreen for Small Molecule Inhibitors of Shiga Toxin; max response, %; AID 2314, 2010; cell reporter, cycloheximide protein synthesis inhibition counterscreen; hit rate 12% among 300,000; in the data active = max response mostly above about 13%, no sharp cut-off; inactive = mostly below about 14%; also: read at 38.3 µM for the half of the compounds with a filed dose
RE007 growth inh = qHTS Assay for Inhibitors of the HIV-1 protein Vpr | S. pombe RE007 Vpr strain, BacTiter-Glo ATP luminescence, 24 h | Potency, µM (titrated, usually from 92.2 µM), most hits filed as inhibitors | hit rate 0.21% among 360,000 | AID 651644, 2012; active = well fitted falling curve with a large enough effect; inconclusive = small, poorly fitted or top-dose-only effect; inactive = no such curve, though single readings can be large or run the other way; also: nearly all actives have a fitted effect of over 50% in size
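Fission yeast strain RE007, carrying one chromosomally integrated HIV-1 vpr copy, was seeded at OD 0.01 in PMG+AL medium with 23 nL pinned compound. After 24 h at 30 °C and 99% humidity, viability was read by BacTiter-Glo luminescence.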
LmPK inh = qHTS Assay for Inhibitors of Leishmania Mexicana Pyruvate Kinase (LmPK) | purified LmPK, Kinase-Glo ATP luminescence, 1 h | Potency, µM (highest dose often 57.5 µM), actives largely listed as inhibitors | hit rate 0.37% among 290,000
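In 50 mM imidazole pH 7.2 with 7 mM MgCl2, LmPK (0.1 nM) turned over PEP (0.5 mM) and ADP (0.1 mM) for 1 h at room temperature. Luciferase read-out of ATP.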
Shiga toxin inh = A qHTS for Small Molecule Inhibitors of Shiga Toxin. Vero cells, Shiga toxin protein synthesis inhibition reporter. inhibition, % at 38.7 µM. hit rate 9.2% among 290,000. AID 2315, 2010; in the data active = inhibition mostly above about 28%, no sharp cut-off; inactive = mostly below about 43%
Tb PYK inh = qHTS of Trypanosoma Brucei Inhibitors; AID 624173, 2012; Potency, µM (top dose mostly 76.8 µM), usual class: inhibitors; TbPYK enzyme, Kinase-Glo Plus ATP luminescence, 45 min; hit rate 0.12% among 410,000; pyruvate kinase (Trypanosoma brucei), Q57TT1; also: nearly all actives have a fitted effect of over 50% in size
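Luminescence from Kinase-Glo Plus, added after a 45-minute room-temperature reaction, served as the end-point read-out. The enzyme and substrate were preincubated with compound before ADP (130 uM final) initiated turnover. Concentration-effect curves came from normalized qHTS data.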
FBPA Giardia inh = qHTS Assay for Inhibitors of Fructose-1,6-bisphosphate Aldolase from Giardia Lamblia. A8B2U2. hit rate 0.71% among 290,000. Potency, µM (top dose mostly 59.6 µM), actives largely listed as inhibitors. purified Giardia FBPA. AID 2451, 2010; also: nearly all actives have a fitted effect of over 55% in size
Target sequence (A8B2U2 whole entry, looked up): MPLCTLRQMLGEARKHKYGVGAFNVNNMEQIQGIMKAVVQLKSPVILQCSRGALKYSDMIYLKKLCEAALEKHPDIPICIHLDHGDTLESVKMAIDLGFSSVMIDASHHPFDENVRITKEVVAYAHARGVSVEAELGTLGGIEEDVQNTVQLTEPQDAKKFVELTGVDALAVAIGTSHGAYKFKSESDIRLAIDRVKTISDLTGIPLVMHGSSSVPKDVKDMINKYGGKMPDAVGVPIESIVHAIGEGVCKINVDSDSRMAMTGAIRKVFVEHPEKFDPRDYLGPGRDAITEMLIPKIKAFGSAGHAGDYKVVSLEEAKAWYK
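Giardia FBPA (40 nM reagent) was preincubated 10 min at RT with compound (up to 57.5 uM final), then substrate plus GAPDH/TPI/NAD/arsenate coupling system with diaphorase/resazurin was added; resorufin fluorescence (525/598 nm) was read after 20 min.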
Of the large screens only hits and unclear results are named; the others gave an inactive call. Unless noted, calls follow the shape of the dose curve; as a rule, active = well fitted curve in the direction sought with a large enough effect; inconclusive = small, poorly fitted or top-dose-only effect, or another doubt; inactive = no such curve, though single readings can be large; an effect the other way counts as inactive or inconclusive.

Fc1ccc(/C=N/NC(=S)Nc2ccc(Cl)cc2Cl)cc1	none
Cc1ccc(NC(=O)Cn2c(-c3ccc4c(c3)OCO4)cn(-c3ccccc3)c2=O)cc1	none (no result: Cycloheximide cs, RE007 growth inh, LmPK inh, Shiga toxin inh, FBPA Giardia inh)
O=C(Nc1ccccc1Cl)c1cc(=O)c2ccccc2o1	Cycloheximide cs 30 (no result: Shiga toxin inh)
CC(=O)O[C@H]1C[C@@H]2CCC3C(CC[C@@]4(C)[C@H]3C[C@H]([N+]3(C)CCCCC3)[C@@H]4OC(C)=O)[C@@]2(C)C[C@@H]1[N+]1(C)CCCCC1 (stereo partly specified)	none (no result: Cycloheximide cs, RE007 growth inh, LmPK inh, Shiga toxin inh, Tb PYK inh)
CCOc1ccc2nc(N3CCCC(C(=O)NCCCN4CCCCC4)C3)sc2c1 (stereo unspecified)	Cycloheximide cs 19.7, Shiga toxin inh 35.8 (no result: FBPA Giardia inh)
Clc1ccc(OCC#CCN2CCCCCC2)cc1	Shiga toxin inh 47
Cc1ccc(C(=O)N2CCN(Cc3ccc4c(c3)OCO4)CC2)o1	none
CCOC(=O)Cn1cc(/C=C(\C#N)C(=O)N2CCOCC2)c2ccccc21	Cycloheximide cs 10, Shiga toxin inh 74
COc1ccc(NC(=O)C#Cc2ccccc2)cc1	Cycloheximide cs 55.0, Shiga toxin inh 86.0
CCOC(=O)N1CCc2c(sc(NCc3ccc(N(C)C)cc3)c2C(=O)Nc2ccccc2OCC)C1	none (no result: Cycloheximide cs, RE007 growth inh, LmPK inh, Shiga toxin inh, FBPA Giardia inh)
CC1CCc2c(C(=O)Nc3nccs3)csc2C1 (stereo unspecified)	Cycloheximide cs 37.1, RE007 growth inh inconclusive, Shiga toxin inh 69.1
O=[N+]([O-])c1ccc(N2CCCC2)c([N+](=O)[O-])c1	none (no result: Cycloheximide cs, LmPK inh, Shiga toxin inh, FBPA Giardia inh)
CCc1cc(C(=O)c2ccc(C)cc2)c(NC(=O)CCl)s1	Cycloheximide cs 49, Shiga toxin inh 73
Cn1c(-c2ccc3c(c2)OCO3)cnc1NCc1ccccc1	Cycloheximide cs 39 (no result: FBPA Giardia inh)
COc1cc(NC2CCCCC2O)c2nc(-c3ccc(Cl)cc3)ccc2c1 (stereo unspecified)	Cycloheximide cs 85, Shiga toxin inh 134, FBPA Giardia inh inconclusive
O=C(CN1CCCCCCC1)N/N=C/c1ccc(F)c(F)c1	none
CCN(CC)S(=O)(=O)c1ccc(OC)c(NC(=S)Nc2ccc(C)c(C)c2)c1	none
COCOCCn1cc(CN2CCS(=O)(=O)N(Cc3ccc(-c4ccc(Cl)c(Cl)c4)cc3)C(C)C2=O)nn1 (stereo unspecified)	none (no result: Cycloheximide cs, LmPK inh, Shiga toxin inh, FBPA Giardia inh)
COc1cc(C2c3c(n[nH]c3C)C(=O)N2c2ccc(Br)cc2)ccc1O (stereo unspecified)	Cycloheximide cs 15
O=c1c(O)c(-c2ccccc2)oc2cc(O)ccc12	none (no result: Cycloheximide cs, RE007 growth inh, LmPK inh, Shiga toxin inh, Tb PYK inh)
C/C(CC(=O)Nc1ccc2c(c1)OCO2)=N\NC(=O)OC(C)(C)C	none
O=C(NNC(=O)c1cc2cc3ccccc3nc2s1)c1cccc(C(F)(F)F)c1	none
COc1cccc(-c2nnc(N(C)C(=O)C3CCOC3)s2)c1 (stereo unspecified)	Cycloheximide cs 29, Shiga toxin inh 58
Cc1ccc(Nc2nc3ccccc3s2)c(C)c1	Cycloheximide cs 46.6, RE007 growth inh inconclusive, Shiga toxin inh 93.5
CC(=O)NCCc1nc2cc(NC(=O)COc3ccc(C)cc3)ccc2n1C	none
N#CCCN1CCN(C(=S)c2ccc(-c3ccc(Cl)c(Cl)c3)o2)CC1	none
CSc1ccc(CN2CCC2(C)C(=O)NCc2ccc3c(c2)OCO3)cc1 (stereo unspecified)	none (no result: Cycloheximide cs, LmPK inh, Shiga toxin inh, FBPA Giardia inh)
Nc1ccccc1-c1nnc(-c2ccc(-c3ccccc3)cc2)o1	Cycloheximide cs 46.5, Shiga toxin inh 43.5
COc1ccccc1N1CCN(C(=O)c2coc(=O)c(Br)c2)CC1	Cycloheximide cs 40, Shiga toxin inh 81
CC(C)Cn1c(/C=C/c2ccccc2)nc2ccccc21	Cycloheximide cs 39, RE007 growth inh inconclusive, Shiga toxin inh 59
ClCc1ncc(-c2ccc(Cl)cc2)o1	none
COc1ccc(-c2nc(SCC(=O)Nc3ccc4c(c3)OCCO4)c(-c3ccc(C)cc3)[nH]2)cc1OC	none (no result: Cycloheximide cs, RE007 growth inh, LmPK inh, Shiga toxin inh, FBPA Giardia inh)
CCNCC(=O)Nc1ccc(N2CCOCC2)cc1	none
Cc1cc(C(=O)N/N=C/c2ccncc2)c(C)o1	LmPK inh inconclusive
C/C(=N\NC(=O)C1=NNC(=O)C1C)c1cccs1 (stereo unspecified)	Cycloheximide cs 34, Shiga toxin inh 90
CCN(CC)c1ccc(CN2CCCCCC2)cc1	none (no result: FBPA Giardia inh)
Oc1ccc(-c2csc(-c3cccnc3)n2)c(O)c1	Cycloheximide cs 34.7, Shiga toxin inh 111.2
Cn1nc(C2CC2)cc1NC(=O)C1(C)CCN1C(=O)Cc1ccc(-c2ccccc2)cc1 (stereo unspecified)	none (no result: Cycloheximide cs, LmPK inh, Shiga toxin inh, FBPA Giardia inh)
CC1(C)OC(=O)C(=NNc2ccc(O)cc2)C(=O)O1	Cycloheximide cs 13
Cn1c(NN)nc2ccccc2c1=O	Cycloheximide cs 36, Shiga toxin inh 33, FBPA Giardia inh inconclusive
CCCN(C(=O)Cn1nc(Cc2cccnc2)c2ccccc2c1=O)c1ccc(C(C)C)cc1	none (no result: Cycloheximide cs, RE007 growth inh, LmPK inh, Shiga toxin inh, FBPA Giardia inh)
Cc1cccc(CC(=O)Nc2cccc(-c3nc4cccnc4s3)c2)c1	none (no result: Cycloheximide cs, RE007 growth inh, LmPK inh, Shiga toxin inh, FBPA Giardia inh)
